We go through 29 compounds from PubChem BioAssay AID743449 (Broad Institute, 2014).

Screen size: about 9,900 compounds; about 90 (0.9%) were called active. Inconclusive results (about 2%) are left out. This is one part of a sample in which actives are shown more often than they occur.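 How the source made its calls: active means mean normalized replicate activity at least 50 and at least half of replicates each reaching 50; inconclusive means only one of the two criteria met; inactive means neither criterion met.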

The experiment in a line: reduction of CTGF mRNA in DLD1 cells – DLD1 colon cancer cells, RT-qPCR, single point, primary screen (AID 743449).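 Further: 0% = neutral control wells and 100% = dasatinib control wells; higher means stronger suppression of CTGF expression like dasatinib.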 The following applies: 24 h, at 12.5 µM, hits give high values.
Turning to `O=C1C[C@H](c2ccccc2)C(=O)N[C@H](c2ccccc2)C/C=C\C[C@H](c2ccccc2)N1`, the inhibition (usually the relative decrease from the control value, in per cent) was -5.88% (inactive).

Take `O=C(C[C@H]1CC[C@H]2[C@@H](COC[C@@H](O)CN2C(=O)c2ccc3c(c2)OCO3)O1)NC1CCC1`: the inhibition is 11% (inactive).

With `COc1ccc([C@@H]2C/C=C\C[C@@H](c3ccc4c(c3)OCO4)NC(=O)[C@H](c3ccccc3)CC(=O)N2)c(OC)c1`, the inhibition was 31% (inactive).

Regarding `O=C(C[C@H]1C[C@@H]2c3cc(NC(=O)C4CCOCC4)ccc3O[C@@H]2[C@@H](CO)O1)NCCN1CCCCC1`, the inhibition was 23.7% (inactive).

With `COc1ccc(NC(=O)N(C)C[C@@H]2Oc3c(NC(=O)CCCCCC(=O)Nc4ccccc4N)cccc3C(=O)N([C@@H](C)CO)C[C@H]2C)cc1`, the inhibition was 1.84% (inactive).

On to `O=C(CC1CC1)N1CC(=O)N2[C@H](CO)[C@@H](c3ccc(/C=C/c4ccccc4)cc3)[C@@H]2C1`, for which the inhibition was 24.1% (inactive).

With `Cn1cnc(S(=O)(=O)N[C@@H]2CC[C@H](CC(=O)NCC3CCCCC3)O[C@H]2CO)c1`, the inhibition is -20.2% (inactive).

As to `C[C@@H]1CN([C@H](C)CO)C(=O)c2ccccc2-c2ccccc2CO[C@@H]1CN(C)C(=O)Nc1cccc(C(F)(F)F)c1`, the inhibition was 14.3% (inactive).

For the compound `N#C[C@H]1[C@@H](c2ccccc2)[C@H](CO)N1C(=O)c1cc(Cl)cc(Cl)c1`, the inhibition was 26.8% (inactive).

Consider `C[C@@H]1CN([C@H](C)CO)C(=O)c2ccccc2-c2ccccc2CO[C@@H]1CN(C)Cc1ccc(Oc2ccccc2)cc1`, for which the inhibition is 83.9% (active).

In the case of `COc1cccc(-c2ccc([C@@H]3[C@@H](C#N)N(C(=O)Cc4ccncc4)[C@@H]3CO)cc2)c1`, the inhibition is 50.4% (active).

For the compound `C[C@H](CO)N1C[C@H](C)[C@H](CN(C)C(=O)Nc2ccc(-c3cccs3)cc2)OCc2cnnn2CCCC1=O`, the inhibition was 13.8% (inactive).

With `CC(C)[C@@H]1CC=CC[C@H](C)Oc2ccccc2C(=O)N(C)[C@@H](Cc2ccccc2)C(=O)N1` (mixture of isomers), the inhibition is 15.6% (inactive).

Consider `CNC[C@H]1OCc2ccccc2-c2ccccc2C(=O)N([C@H](C)CO)C[C@H]1C`, for which the inhibition is -6.87% (inactive).

Consider `O=C(C[C@H]1CC[C@H]2NC[C@H](O)COC[C@@H]2O1)N1CCc2ccccc2C1`, for which the inhibition was 1.25% (inactive).

For the compound `CC(C)[C@@H]1C(=O)N[C@H](c2cccc(Cl)c2)CC=CC[C@@H](C)Oc2ccccc2C(=O)N1C` (mixture of isomers), the inhibition was 14.5% (inactive).

For the compound `COc1ccc(-c2ccc([C@H]3[C@H](CO)N4C(=O)CN(Cc5ccccc5)C[C@@H]34)cc2)cc1`, the inhibition was -9.55% (inactive).

For the compound `CNC[C@H]1Oc2c(NC(=O)Nc3cccc4ccccc34)cccc2C(=O)N([C@@H](C)CO)C[C@H]1C`, the inhibition was -2.92% (inactive).

On to `C[C@H]1CC=CC[C@@H](c2ccc(F)cc2)NC(=O)[C@H](Cc2ccccc2)N(C)C(=O)c2ccccc2O1` (mixture of isomers), for which the inhibition is 64% (active).

Regarding `C[C@H]1CC=CC[C@H](c2ccc(F)cc2)NC(=O)[C@@H](Cc2ccccc2)N(C)C(=O)c2ccccc2O1` (mixture of isomers), the inhibition is -32.9% (inactive).

In the case of `CCS(=O)(=O)Nc1ccc2c(c1)C(=O)N(C)[C@@H]1CC[C@H](CC(=O)N3CCN(C)CC3)O[C@H]1CO2`, the inhibition is 0.381% (inactive).

Consider `O=C(C1CCOCC1)N1CC[C@@H]2[C@@H](CO)Nc3ccc(-c4cccc(F)c4)cc3[C@@H]21`, for which the inhibition is -12.5% (inactive).

For the compound `C[C@H]1CN([C@@H](C)CO)C(=O)c2ccccc2-c2ccccc2CO[C@@H]1CN(C)S(=O)(=O)c1cn(C)cn1`, the inhibition is -12.7% (inactive).

Take `C[C@H](O)C#Cc1ccc([C@H]2[C@@H](CO)N3CCCCN(C(=O)c4ccc5c(c4)OCO5)C[C@@H]23)cc1`: the inhibition is 53.3% (active).

For `C[C@H]1CC=CC[C@H](c2cccc(Cl)c2)NC(=O)[C@@H](Cc2ccccc2)N(C)C(=O)c2ccccc2O1` (mixture of isomers), the inhibition was -83.3% (inactive).

As for `CCCC(=O)N1CCC2(CC1)CN[C@@H](CO)c1[nH]c3cc(OC)ccc3c12`, the inhibition is -5.58% (inactive).

With `COCC(=O)N1CC(=O)N2[C@H](CO)[C@H](c3ccc(C#CC4CC4)cc3)[C@H]2C1`, the inhibition was 25.9% (inactive).

With `C[C@@H]1CN([C@H](C)CO)C(=O)CCCn2nncc2CO[C@H]1CN(C)Cc1ccc(C(=O)Nc2ccccc2N)cc1`, the inhibition is -132% (inactive).

Consider `C[C@H](O)C#Cc1ccc([C@@H]2[C@@H](CO)N3CCCCN(C(=O)c4ccc5c(c4)OCO5)C[C@H]23)cc1`, for which the inhibition was -21.5% (inactive).
